# Experimental data published in ChEMBL document CHEMBL3988442, “University of Dundee, Small-Polar-MMV Screening Library” (2021).
# For some assays here: Measured potencies and affinities stand elsewhere.
# How the values were obtained:
# [1] = target: T1, Methionyl-tRNA synthetase, putative (Leishmania donovani (strain BPK282A1)) (UniProt E9BF75); test: Leishmania donovani Methionine tRNA synthetase (LdMetRS):v7. Dose response assay; assay type: functional; parameters: conc 80 nM, time 150 minutes
# T1 sequence (whole entry): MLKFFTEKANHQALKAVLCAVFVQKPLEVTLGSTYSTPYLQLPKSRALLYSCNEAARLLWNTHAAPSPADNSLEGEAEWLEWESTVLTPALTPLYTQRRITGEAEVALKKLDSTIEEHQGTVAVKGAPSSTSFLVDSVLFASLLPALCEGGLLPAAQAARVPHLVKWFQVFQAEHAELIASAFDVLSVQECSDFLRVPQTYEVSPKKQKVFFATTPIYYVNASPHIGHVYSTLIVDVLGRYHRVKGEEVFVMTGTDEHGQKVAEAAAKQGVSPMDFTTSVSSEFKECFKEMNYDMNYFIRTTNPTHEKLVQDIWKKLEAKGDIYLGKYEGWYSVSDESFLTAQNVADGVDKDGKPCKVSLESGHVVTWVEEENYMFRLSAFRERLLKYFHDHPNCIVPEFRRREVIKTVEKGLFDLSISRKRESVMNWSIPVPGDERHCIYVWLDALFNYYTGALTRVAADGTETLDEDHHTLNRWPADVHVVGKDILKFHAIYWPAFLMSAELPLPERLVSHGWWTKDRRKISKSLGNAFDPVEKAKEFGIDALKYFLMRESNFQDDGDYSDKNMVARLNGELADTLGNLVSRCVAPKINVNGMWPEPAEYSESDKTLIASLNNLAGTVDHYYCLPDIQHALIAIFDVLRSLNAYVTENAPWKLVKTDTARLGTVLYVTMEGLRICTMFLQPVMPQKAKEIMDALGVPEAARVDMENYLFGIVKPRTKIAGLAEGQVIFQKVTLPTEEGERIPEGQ
# [2] = target: Protein translocase subunit SecA (Escherichia coli (strain K12)) (UniProt P10408); test: Assay to Identify E. coli SecA ATPase Inhibitors; assay type: functional; parameters: scale not given: direction of the effect not stated beside the values; conditions: 30 µM
# [3] = target: T2, Ubiquitin-activating enzyme e1, putative (Leishmania donovani (strain BPK282A1)) (UniProt E9BSI1); test: Leishmania donovani Ubiquitin Activating Enzyme (LdE1); assay type: functional; parameters: scale not given: direction of the effect not stated beside the values; conditions: 30 µM
# T2 sequence (whole entry): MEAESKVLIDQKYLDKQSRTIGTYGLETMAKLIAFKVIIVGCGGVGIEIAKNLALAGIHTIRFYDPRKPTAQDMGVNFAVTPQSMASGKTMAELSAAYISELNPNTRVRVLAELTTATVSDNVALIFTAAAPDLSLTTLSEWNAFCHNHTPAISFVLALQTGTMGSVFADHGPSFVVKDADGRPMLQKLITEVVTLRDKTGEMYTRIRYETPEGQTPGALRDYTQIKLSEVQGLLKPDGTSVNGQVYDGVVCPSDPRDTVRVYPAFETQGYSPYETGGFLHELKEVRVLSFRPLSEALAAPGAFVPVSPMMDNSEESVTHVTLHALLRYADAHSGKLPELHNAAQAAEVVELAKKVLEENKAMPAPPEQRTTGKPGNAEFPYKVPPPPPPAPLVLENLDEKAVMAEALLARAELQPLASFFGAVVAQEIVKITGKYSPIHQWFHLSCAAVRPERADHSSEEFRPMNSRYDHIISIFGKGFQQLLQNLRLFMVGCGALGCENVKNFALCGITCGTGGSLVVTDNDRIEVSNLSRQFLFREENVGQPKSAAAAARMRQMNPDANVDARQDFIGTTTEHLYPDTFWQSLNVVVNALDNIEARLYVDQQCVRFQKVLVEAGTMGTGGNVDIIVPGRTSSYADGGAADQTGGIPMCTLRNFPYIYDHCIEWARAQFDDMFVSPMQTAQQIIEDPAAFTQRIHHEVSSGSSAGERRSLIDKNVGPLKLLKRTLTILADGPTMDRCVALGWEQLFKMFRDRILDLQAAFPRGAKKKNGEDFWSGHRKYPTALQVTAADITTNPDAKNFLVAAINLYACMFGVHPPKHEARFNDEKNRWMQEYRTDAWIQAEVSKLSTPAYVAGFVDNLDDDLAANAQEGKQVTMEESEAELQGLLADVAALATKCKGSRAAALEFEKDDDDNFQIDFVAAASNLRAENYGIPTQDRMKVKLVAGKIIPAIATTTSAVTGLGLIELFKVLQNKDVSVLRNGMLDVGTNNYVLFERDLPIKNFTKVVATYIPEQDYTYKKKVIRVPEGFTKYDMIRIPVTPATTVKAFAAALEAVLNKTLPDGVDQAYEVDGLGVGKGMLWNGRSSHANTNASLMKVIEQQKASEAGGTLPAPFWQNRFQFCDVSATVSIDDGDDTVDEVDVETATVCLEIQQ
# [4] = target: AMP-activated protein kinase, AMPK (Homo sapiens) (UniProt P54646+O43741+P54619+Q9UGJ0+Q9Y478+Q13131+Q9UGI9); test: AMP-dependent Kinase enzyme assay. An in vitro enzyme assay that detects ADP turnover that is directly proportional to AMPK activity. This uses naive AMPK that is activated during the assay with MK-8722; assay type: functional; parameters: scale not given: direction of the effect not stated beside the values; conditions: 30 µM
# [5] = target: Sialic acid-binding Ig-like lectin 9 (Homo sapiens) (UniProt Q9Y336); test: Hs-Siglec9 ALPHAscreen SOP 20170721; parameters: scale not given: direction of the effect not stated beside the values; conditions: 10 µM
# [6] = tested on: Trypanosoma cruzi; test: Trypanosoma cruzi phosphomannomutase and mannose-1-phosphate guanylyltransferase assay; assay type: functional; parameters: scale not given: direction of the effect not stated beside the values; conditions: 10 µM
# [7] = target: T3, Arginase-2, mitochondrial (Homo sapiens) (UniProt P78540); test: in vitro enzyme assay to detect the production of urea directly proportional to the activity of Arginase II; assay type: functional; parameters: scale not given: in the data most compounds retested in dose-response had high values; conditions: 33.3 µM
# T3 sequence (whole entry): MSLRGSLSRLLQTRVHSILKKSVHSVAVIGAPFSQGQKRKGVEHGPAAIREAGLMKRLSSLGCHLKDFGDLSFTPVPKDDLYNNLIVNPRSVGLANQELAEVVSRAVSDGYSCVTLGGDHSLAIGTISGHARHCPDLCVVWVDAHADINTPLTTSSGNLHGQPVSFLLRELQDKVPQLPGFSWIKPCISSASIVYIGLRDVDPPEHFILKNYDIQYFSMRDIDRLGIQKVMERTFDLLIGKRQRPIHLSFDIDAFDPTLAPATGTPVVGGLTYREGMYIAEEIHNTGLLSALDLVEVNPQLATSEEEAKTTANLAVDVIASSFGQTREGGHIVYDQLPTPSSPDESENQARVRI
# [8] = target: T4, Proteasome subunit beta (Trypanosoma cruzi) (UniProt O96673); test: Trypanosoma cruzi proteasome chymotrypsin-like activity (TcProtChymo) assay.; assay type: functional; parameters: scale not given: in the data most compounds retested in dose-response had high values; conditions: 9.37 µM
# T4 sequence (whole entry): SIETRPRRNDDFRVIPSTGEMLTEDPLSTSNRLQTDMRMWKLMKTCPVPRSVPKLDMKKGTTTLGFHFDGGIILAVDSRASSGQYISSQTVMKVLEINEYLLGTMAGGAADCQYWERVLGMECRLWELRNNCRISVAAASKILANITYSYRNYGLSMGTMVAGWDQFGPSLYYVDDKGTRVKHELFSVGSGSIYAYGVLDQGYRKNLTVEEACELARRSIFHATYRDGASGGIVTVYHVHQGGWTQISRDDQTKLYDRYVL
# [9] = species: Homo sapiens; test: To identify inhibition of the IFN signalling (Jak-Stat) pathway via expression of an eGFP reporter gene under the control of an IFN-stimulated response element (ISRE) containing MxA promoter.; assay type: functional; parameters: scale not given: direction of the effect not stated beside the values; conditions: 30 µM
# [10] = target: T5, Tyrosyl-tRNA synthetase, putative (Trypanosoma cruzi (strain CL Brener)) (UniProt Q4DSP6); test: Trypanosoma cruzi tyrosyl tRNA synthetase (TcYRS) _High Tyrosine SOP; assay type: functional; parameters: scale not given: in the data most compounds retested in dose-response had high values; conditions: 30 µM
# T5 sequence (whole entry): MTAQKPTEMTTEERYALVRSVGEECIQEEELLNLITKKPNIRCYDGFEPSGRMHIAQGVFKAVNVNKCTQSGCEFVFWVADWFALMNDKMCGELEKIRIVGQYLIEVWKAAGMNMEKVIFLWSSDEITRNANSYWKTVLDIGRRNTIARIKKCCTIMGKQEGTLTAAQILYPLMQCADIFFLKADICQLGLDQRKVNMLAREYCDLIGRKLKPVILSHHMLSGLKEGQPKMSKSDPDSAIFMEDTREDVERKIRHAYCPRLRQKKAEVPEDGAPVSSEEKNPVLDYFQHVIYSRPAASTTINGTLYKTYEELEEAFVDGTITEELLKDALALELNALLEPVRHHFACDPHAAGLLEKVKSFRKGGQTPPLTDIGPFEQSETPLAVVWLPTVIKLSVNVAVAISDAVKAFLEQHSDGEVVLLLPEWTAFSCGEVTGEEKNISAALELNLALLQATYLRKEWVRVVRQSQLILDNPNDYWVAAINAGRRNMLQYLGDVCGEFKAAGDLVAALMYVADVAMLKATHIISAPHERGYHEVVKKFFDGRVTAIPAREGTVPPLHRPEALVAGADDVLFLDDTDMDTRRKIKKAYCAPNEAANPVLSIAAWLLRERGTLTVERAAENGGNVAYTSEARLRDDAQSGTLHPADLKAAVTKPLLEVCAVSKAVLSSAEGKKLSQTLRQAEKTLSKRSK
# [11] = target: T5, Tyrosyl-tRNA synthetase, putative (Trypanosoma cruzi (strain CL Brener)); test: Trypanosoma cruzi tyrosyl tRNA synthetase (TcYRS) SOP; assay type: functional; parameters: scale not given: direction of the effect not stated beside the values; conditions: 30 µM
# [12] = target: Chromo domain-containing protein 1 (Saccharomyces cerevisiae (strain ATCC 204508 / S288c) (Baker's yeast)) (UniProt P32657); test: ScCHD-1 Enzyme Inhibition Assay; assay type: functional; parameters: scale not given: in the data most compounds retested in dose-response had high values; conditions: 30 µM
# Sequence of Chromo domain-containing protein 1 (Saccharomyces cerevisiae (strain ATCC 204508 / S288c) (Baker's yeast)) (P32657 whole entry, the tested form may be a part): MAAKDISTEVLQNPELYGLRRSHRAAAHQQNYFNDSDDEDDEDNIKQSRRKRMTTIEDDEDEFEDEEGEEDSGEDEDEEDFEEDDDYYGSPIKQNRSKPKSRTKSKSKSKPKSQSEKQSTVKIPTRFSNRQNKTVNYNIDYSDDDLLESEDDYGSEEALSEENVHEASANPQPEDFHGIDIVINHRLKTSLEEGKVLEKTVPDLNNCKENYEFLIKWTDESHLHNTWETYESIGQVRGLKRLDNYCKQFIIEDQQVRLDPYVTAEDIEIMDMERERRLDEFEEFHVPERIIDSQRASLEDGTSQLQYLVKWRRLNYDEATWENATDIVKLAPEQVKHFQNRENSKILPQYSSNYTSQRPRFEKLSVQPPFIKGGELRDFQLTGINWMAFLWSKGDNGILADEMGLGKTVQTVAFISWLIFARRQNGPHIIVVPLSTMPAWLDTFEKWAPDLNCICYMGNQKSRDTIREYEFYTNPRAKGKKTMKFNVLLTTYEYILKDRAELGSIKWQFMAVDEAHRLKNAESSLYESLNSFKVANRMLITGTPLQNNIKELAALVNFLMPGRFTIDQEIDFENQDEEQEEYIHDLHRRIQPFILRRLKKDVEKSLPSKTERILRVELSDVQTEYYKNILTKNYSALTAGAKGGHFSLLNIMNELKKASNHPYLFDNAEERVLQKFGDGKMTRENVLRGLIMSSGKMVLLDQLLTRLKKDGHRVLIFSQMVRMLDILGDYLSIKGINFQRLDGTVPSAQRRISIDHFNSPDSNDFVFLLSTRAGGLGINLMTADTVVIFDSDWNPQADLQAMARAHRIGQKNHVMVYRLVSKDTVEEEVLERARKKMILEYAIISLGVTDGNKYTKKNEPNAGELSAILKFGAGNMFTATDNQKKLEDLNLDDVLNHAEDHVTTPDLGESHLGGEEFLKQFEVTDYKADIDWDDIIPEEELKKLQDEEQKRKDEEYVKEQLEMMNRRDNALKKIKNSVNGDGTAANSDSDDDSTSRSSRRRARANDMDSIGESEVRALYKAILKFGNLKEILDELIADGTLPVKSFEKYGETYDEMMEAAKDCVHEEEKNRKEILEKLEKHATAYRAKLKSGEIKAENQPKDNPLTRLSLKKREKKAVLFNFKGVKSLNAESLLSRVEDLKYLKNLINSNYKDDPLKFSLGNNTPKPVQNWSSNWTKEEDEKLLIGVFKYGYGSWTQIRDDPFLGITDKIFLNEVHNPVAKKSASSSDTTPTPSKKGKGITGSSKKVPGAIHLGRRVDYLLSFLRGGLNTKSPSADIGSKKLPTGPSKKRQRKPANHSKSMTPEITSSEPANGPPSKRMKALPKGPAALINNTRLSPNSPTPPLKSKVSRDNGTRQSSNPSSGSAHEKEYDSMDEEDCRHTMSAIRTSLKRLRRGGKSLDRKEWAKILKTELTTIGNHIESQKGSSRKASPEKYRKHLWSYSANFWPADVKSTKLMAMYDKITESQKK
# Sequence of Protein translocase subunit SecA (Escherichia coli (strain K12)) (P10408 whole entry): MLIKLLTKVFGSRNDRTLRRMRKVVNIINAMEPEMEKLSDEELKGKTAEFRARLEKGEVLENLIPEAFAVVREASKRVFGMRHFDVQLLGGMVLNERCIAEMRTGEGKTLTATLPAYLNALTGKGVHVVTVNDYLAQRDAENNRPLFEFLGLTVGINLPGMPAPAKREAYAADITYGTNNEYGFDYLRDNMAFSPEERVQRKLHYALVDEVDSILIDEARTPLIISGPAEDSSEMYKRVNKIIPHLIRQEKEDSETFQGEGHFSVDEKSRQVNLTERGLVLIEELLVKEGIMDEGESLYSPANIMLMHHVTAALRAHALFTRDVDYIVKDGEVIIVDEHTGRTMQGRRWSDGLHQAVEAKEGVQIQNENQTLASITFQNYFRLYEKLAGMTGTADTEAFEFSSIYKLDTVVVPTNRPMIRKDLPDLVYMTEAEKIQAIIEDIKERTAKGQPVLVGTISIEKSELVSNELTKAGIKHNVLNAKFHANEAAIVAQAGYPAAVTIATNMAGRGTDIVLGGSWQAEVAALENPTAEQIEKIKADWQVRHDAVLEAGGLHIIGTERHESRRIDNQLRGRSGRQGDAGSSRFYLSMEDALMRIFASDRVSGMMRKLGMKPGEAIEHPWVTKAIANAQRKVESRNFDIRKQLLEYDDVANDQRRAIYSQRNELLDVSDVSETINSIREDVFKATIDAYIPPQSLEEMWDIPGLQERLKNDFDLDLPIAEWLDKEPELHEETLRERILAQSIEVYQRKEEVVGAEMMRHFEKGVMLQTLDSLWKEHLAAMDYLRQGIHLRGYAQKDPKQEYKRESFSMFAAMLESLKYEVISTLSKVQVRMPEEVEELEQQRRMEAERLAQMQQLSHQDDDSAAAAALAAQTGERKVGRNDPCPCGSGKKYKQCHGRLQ
# Sequence of Sialic acid-binding Ig-like lectin 9 (Homo sapiens) (Q9Y336 whole entry): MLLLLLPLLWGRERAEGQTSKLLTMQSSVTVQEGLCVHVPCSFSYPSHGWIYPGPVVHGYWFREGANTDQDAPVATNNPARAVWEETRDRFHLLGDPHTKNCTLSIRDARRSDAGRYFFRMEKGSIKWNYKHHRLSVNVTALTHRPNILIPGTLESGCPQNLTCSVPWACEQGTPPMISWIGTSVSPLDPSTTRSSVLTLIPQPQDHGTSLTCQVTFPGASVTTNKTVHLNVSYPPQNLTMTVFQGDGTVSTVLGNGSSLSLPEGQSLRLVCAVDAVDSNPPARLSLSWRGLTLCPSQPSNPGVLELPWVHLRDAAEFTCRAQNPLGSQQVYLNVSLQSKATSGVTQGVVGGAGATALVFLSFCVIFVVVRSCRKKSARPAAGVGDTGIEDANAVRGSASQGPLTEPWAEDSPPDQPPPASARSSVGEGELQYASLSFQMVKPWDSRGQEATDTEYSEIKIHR
structure (smiles),measurement,setting,value
Cc1ccc(CN2CCC(F)(F)C3(CCN(c4cnccn4)C3)C2)o1 (configuration not stated),PXC50,[1]; MAX_EFFECT 8.551068884,< 4
same,PXC50,[1]; MAX_EFFECT 15.66901408,< 4
same,Percent Effect,[2],-2.38%
same,Percent Effect,[3],2.7%
same,Percent Effect,[4],11.5%
same,Percent Effect,[5],1.13%
same,Percent Effect,[6],0%
same,Percent Effect,[7],3.33%
same,Percent Effect,[8],-3.13%
same,Percent Effect,[9],0.47%
same,Percent Effect,[10],5.94%
same,Percent Effect,[11],3.66%
same,Percent Effect,[12],-2.36%
Cc1nn(C)c(C)c1CCn1cncc1-c1ccc2c(c1)CC(C)N2C (configuration not stated),PXC50,"[1]; BOTTOM 5.604710013, HILLSLOPE 1.073782549, MAX_EFFECT 50.43327556, TOP 78.0664514",4.19
same,PXC50,[1]; MAX_EFFECT 34.22818792,< 4
same,PXC50,[1]; MAX_EFFECT 37.5,< 4
same,PXC50,[1]; MAX_EFFECT 42.63038549,< 4
same,PXC50,[1]; MAX_EFFECT 45.23364486,< 4
Cn1ncc2c(NCCO)nc(Nc3ccc(F)c(F)c3)nc21,PXC50,"[1]; BOTTOM 1.675324724, HILLSLOPE 0.887004354, MAX_EFFECT 86.8852459, TOP 97.31963994",5.01
same,PXC50,"[1]; BOTTOM 3.874295481, HILLSLOPE 1.000014766, MAX_EFFECT 87.03703704, TOP 93.55609097",5.08
same,PXC50,"[1]; BOTTOM 3.975924252, HILLSLOPE 0.806965021, MAX_EFFECT 84.10596026, TOP 99.5157675",4.91
same,PXC50,"[1]; BOTTOM 7.489204203, HILLSLOPE 1.122010423, MAX_EFFECT 83.60655738, TOP 90.20006383",4.96
same,PXC50,"[1]; BOTTOM -1.215365939, HILLSLOPE 0.665929937, MAX_EFFECT 87.19646799, TOP 108.6182019",4.92
CCN(CC)c1ccc2ccc(C(=O)NC3CC3)cn12,PXC50,[1]; MAX_EFFECT 23.88888889,< 4
same,PXC50,[1]; MAX_EFFECT 27.69953052,< 4
same,PXC50,[1]; MAX_EFFECT 36.60245184,< 4
same,PXC50,[1]; MAX_EFFECT 45.65217391,< 4
same,PXC50,[1]; MAX_EFFECT 46.2585034,< 4
COc1ccccc1C1(CNc2nnc(C)c(C)c2C#N)CCCC1,PXC50,"[1]; BOTTOM 3.334115973, HILLSLOPE 1.087838863, MAX_EFFECT 53.16698656, TOP 83.15988554",4.21
same,PXC50,[1]; MAX_EFFECT 37.68115942,< 4
same,PXC50,[1]; MAX_EFFECT 40.13605442,< 4
same,PXC50,[1]; MAX_EFFECT 44.81658692,< 4
same,PXC50,[1]; MAX_EFFECT 49.91243433,< 4
O=C(c1ccc2[nH]ccc2c1)N1CCn2cnc(COCC3CC3)c2C1,PXC50,"[1]; BOTTOM 5.122464756, HILLSLOPE 1.784249951, MAX_EFFECT 79.5379538, TOP 100.0",4.27
same,PXC50,"[1]; BOTTOM 5.453463465, HILLSLOPE 1.390916791, MAX_EFFECT 57.24637681, TOP 100.0",4.07
same,PXC50,[1]; MAX_EFFECT 37.27598566,< 4
same,Percent Effect,[2],1.11%
same,Percent Effect,[3],7.79%
same,Percent Effect,[4],5.2%
same,Percent Effect,[5],-2.14%
same,Percent Effect,[6],-2.66%
same,Percent Effect,[7],13.6%
same,Percent Effect,[8],17.4%
same,Percent Effect,[9],5.61%
same,Percent Effect,[10],26.5%
same,Percent Effect,[11],37.2%
same,Percent Effect,[12],-6.46%
